# In PubChem BioAssay AID1159580 (chemical genetic matrix, 2015):
# Values joined by “and” are separate entries in the source; they are usually repeats but may differ in a detail not shown here. Identical values can stand only once. The whole screen tested about 5,500 compounds, of which about 2,000 (36%) were called active. Another 18% or so got no clear call; they are omitted. Rule as the data show it: active = normalized growth mostly below about 0.91 (no sharp cut-off); inconclusive = no clear call, values can overlap the other calls; inactive = mostly above about 0.92. This is one part of the list.
# Assay: chemical genetic growth profiling, strain panel (AID 1159580);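 also: tested at 20 µM; growth read once vehicle control cultures reached saturation at 30 °C; 1 = growth at the plate median or of vehicle wells; lower values mean less growth of the strain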
# Settings: S. cerevisiae deletion strains, growth OD
smiles,measurement,setting,value
Cc1cc(/C=C/c2ccc3cc(N(C)C)ccc3[n+]2C)c(C)n1-c1ccccc1,normalized growth,"locus YAL013W, strain DEP1, stronger effect = lower value",0.987 (inactive)
same,normalized growth,"locus YAL021C, strain ccr4, stronger effect = lower value",0.507 (active)
same,normalized growth,"locus YAL026C, strain drs2, stronger effect = lower value",0.924 (inactive)
same,normalized growth,"locus YAL030W, strain snc1, stronger effect = lower value",0.954 (inactive)
same,normalized growth,"locus YBL061C, strain skt5, stronger effect = lower value",0.927 (inactive)
same,normalized growth,"locus YBR009C, strain hhf1, stronger effect = lower value",0.922 (inactive)
same,normalized growth,"locus YBR021W, strain FUR4, stronger effect = lower value",0.668 (active)
same,normalized growth,"locus YBR023C, strain chs3, stronger effect = lower value",0.96 (inactive)
same,normalized growth,"locus YBR171W, strain sec66, stronger effect = lower value",1.04 (inactive)
same,normalized growth,"locus YBR229C, strain ROT2, stronger effect = lower value",1 (inactive)
same,normalized growth,"locus YBR231C, strain swc5, stronger effect = lower value",0.74 (active)
same,normalized growth,"locus YBR279W, strain paf1, stronger effect = lower value",0.882 (active)
same,normalized growth,"locus YCL011C, strain gbp2, stronger effect = lower value",0.837 (active)
same,normalized growth,"locus YCL016C, strain dcc1, stronger effect = lower value",0.912 (active)
same,normalized growth,"locus YCL029C, strain bik1, stronger effect = lower value",0.998 (inactive)
same,normalized growth,"locus YCL061C, strain MRC1, stronger effect = lower value",0.93 (inactive)
same,normalized growth,"locus YCL069W, strain vba3, stronger effect = lower value",0.995 (inactive)
same,normalized growth,"locus YCR088W, strain abp1, stronger effect = lower value",0.978 (inactive)
same,normalized growth,"locus YDL005C, strain med2, stronger effect = lower value",1.03 (inactive)
same,normalized growth,"locus YDL035C, strain GPR1, stronger effect = lower value",0.525 (active)
same,normalized growth,"locus YDL040C, strain nat1, stronger effect = lower value",1 (inactive)
same,normalized growth,"locus YDL074C, strain BRE1, stronger effect = lower value",0.653 (active)
same,normalized growth,"locus YDL101C, strain DUN1, stronger effect = lower value",0.744 (active)
same,normalized growth,"locus YDL134C, strain PPH21, stronger effect = lower value",0.615 (active)
same,normalized growth,"locus YDL185W, strain tfp1, stronger effect = lower value",1 (inactive)
same,normalized growth,"locus YDL192W, strain arf1, stronger effect = lower value",0.987 (inactive)
same,normalized growth,"locus YDR001C, strain nth1, stronger effect = lower value",1.01 (inactive)
same,normalized growth,"locus YDR069C, strain doa4, stronger effect = lower value",0.989 (inactive)
same,normalized growth,"locus YDR101C, strain arx1, stronger effect = lower value",0.986 (inactive)
same,normalized growth,"locus YDR137W, strain rgp1, stronger effect = lower value",0.834 (active)
same,normalized growth,"locus YDR159W, strain sac3, stronger effect = lower value",1.04 (inactive)
same,normalized growth,"locus YDR162C, strain NBP2, stronger effect = lower value",0.232 (active)
same,normalized growth,"locus YDR195W, strain ref2",1.25 [resistant] (active)
same,normalized growth,"locus YDR297W, strain sur2, stronger effect = lower value",0.961 (inactive)
same,normalized growth,"locus YDR318W, strain mcm21, stronger effect = lower value",0.946 (inactive)
same,normalized growth,"locus YDR334W, strain swr1, stronger effect = lower value",0.843 (active)
same,normalized growth,"locus YDR335W, strain msn5, stronger effect = lower value",0.953 (inactive)
same,normalized growth,"locus YDR388W, stronger effect = lower value",0.989 (inactive)
same,normalized growth,"locus YDR392W, strain spt3, stronger effect = lower value",0.782 (inactive)
same,normalized growth,"locus YDR502C, strain sam2, stronger effect = lower value",0.943 (inactive)
same,normalized growth,"locus YEL003W, strain gim4, stronger effect = lower value",0.949 (inactive)
same,normalized growth,"locus YEL037C, strain rad23, stronger effect = lower value",0.915 (active)
same,normalized growth,"locus YEL061C, strain CIN8 (second series), stronger effect = lower value",1 (inactive)
same,normalized growth,"locus YEL061C, strain CIN8, stronger effect = lower value",0.879 (active)
same,normalized growth,"locus YER015W, strain faa2, stronger effect = lower value",0.736 (active)
same,normalized growth,"locus YER016W, strain bim1, stronger effect = lower value",0.992 (inactive)
same,normalized growth,"locus YER110C, stronger effect = lower value",1.02 (inactive)
same,normalized growth,"locus YER111C, strain swi4, stronger effect = lower value",1.05 (inactive)
same,normalized growth,"locus YER155C, strain BEM2 (second series), stronger effect = lower value",0.727 (active)
same,normalized growth,"locus YER155C, strain BEM2, stronger effect = lower value",1.03 (inactive)
same,normalized growth,"locus YER167W, strain BCK2, stronger effect = lower value",0.825 (active)
same,normalized growth,"locus YFR010W, strain ubp6, stronger effect = lower value",0.989 (inactive)
same,normalized growth,"locus YGL078C, strain dbp3, stronger effect = lower value",1.02 (inactive)
same,normalized growth,"locus YGL086W, strain mad1, stronger effect = lower value",0.889 (active)
same,normalized growth,"locus YGL167C, strain pmr1, stronger effect = lower value",1.01 (inactive)
same,normalized growth,"locus YGL173C, strain kem1, stronger effect = lower value",0.974 (inactive)
same,normalized growth,"locus YGL227W, strain vid30, stronger effect = lower value",1.04 (inactive)
same,normalized growth,"locus YGL240W, strain doc1, stronger effect = lower value",0.962 (inactive)
same,normalized growth,"locus YGL248W, strain PDE1, stronger effect = lower value",0.65 (active)
same,normalized growth,"locus YGL253W, strain hxk2, stronger effect = lower value",0.684 (active)
same,normalized growth,"locus YGR078C, strain PAC10, stronger effect = lower value",0.776 (active)
same,normalized growth,"locus YGR135W, strain pre9, stronger effect = lower value",0.808 (active)
same,normalized growth,"locus YGR252W, strain gcn5, stronger effect = lower value",0.606 (active)
same,normalized growth,"locus YHR013C, strain ard1, stronger effect = lower value",0.662 (active)
same,normalized growth,"locus YHR027C, strain rpn1, stronger effect = lower value",0.83 (active)
same,normalized growth,"locus YHR030C, strain SLT2, stronger effect = lower value",0.815 (active) and 1.02 (inactive)
same,normalized growth,"locus YHR079C, strain IRE1 (second series), stronger effect = lower value",1 (inactive)
same,normalized growth,"locus YHR079C, strain IRE1, stronger effect = lower value",1.04 (inactive)
same,normalized growth,"locus YHR094C, strain hxt1, stronger effect = lower value",1.01 (inactive)
same,normalized growth,"locus YHR129C, strain ARP1, stronger effect = lower value",0.904 (active)
same,normalized growth,"locus YHR142W, strain chs7, stronger effect = lower value",1 (inactive)
same,normalized growth,"locus YHR200W, strain rpn10, stronger effect = lower value",0.857 (active)
same,normalized growth,"locus YIL066C, strain RNR3, stronger effect = lower value",0.87 (inactive)
same,normalized growth,"locus YIL073C, strain SPO22, stronger effect = lower value",0.278 (active)
same,normalized growth,"locus YIL125W, strain kgd1, stronger effect = lower value",1.03 (inactive)
same,normalized growth,"locus YIR030C, strain dcg1, stronger effect = lower value",1 (inactive)
same,normalized growth,"locus YJL092W, strain hpr5, stronger effect = lower value",0.893 (active)
same,normalized growth,"locus YJL095W, strain BCK1 (second series), stronger effect = lower value",1.01 (inactive)
same,normalized growth,"locus YJL095W, strain BCK1, stronger effect = lower value",0.876 (inactive) and 1.02 (inactive)
same,normalized growth,"locus YJL115W, strain asf1, stronger effect = lower value",1.01 (inactive)
same,normalized growth,"locus YJL129C, strain trk1, stronger effect = lower value",0.373 (active)
same,normalized growth,"locus YJL134W, strain LCB3, stronger effect = lower value",1 (inactive)
same,normalized growth,"locus YJL154C, strain vps35, stronger effect = lower value",1.01 (inactive)
same,normalized growth,"locus YJL164C, strain tpk1, stronger effect = lower value",0.92 (inactive)
same,normalized growth,"locus YJL166W, strain qcr8, stronger effect = lower value",0.955 (inactive)
same,normalized growth,"locus YJL168C, strain set2, stronger effect = lower value",0.984 (inactive)
same,normalized growth,"locus YJL187C, strain SWE1 (second series), stronger effect = lower value",0.88 (inactive)
same,normalized growth,"locus YJR043C, strain POL32, stronger effect = lower value",0.651 (active)
